# Measured values published in PubChem BioAssay.
# The other results are listed elsewhere or left out. Active and inactive are the calls of the source.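 Rule for the calls, unless noted: active = inhibition reaching about 45% at 4 µM in either replicate (limit read from the data); inactive = the rest.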
# Columns and labels:
# [1] = PMA/ionomycin-induced NF-kB reporter inhibitors, Jurkat retest, confirmation, T-cell NF-kB inhibitor project, cell-based, luminescence, single concentration (AID 435020); details: Jurkat NF-kB luciferase, 16 h, at 4 µM, stronger effect = higher value;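 note: plate controls were PMA/ionomycin stimulated DMSO wells for no effect and unstimulated DMSO wells for full effect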
# [2] = cytotoxicity in PPC-1 cells, confirmation, cytotoxicity control for TRAIL apoptosis potentiator project, cell-based, ATP content luminescence (AID 1447;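 active = reconfirmed compounds whose average cytotoxicity reaches 50% or more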;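 note: 0% = DMSO-treated cells and 100% = wells holding medium but no cells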); details: PPC-1 viability, ATPlite luminescence, overnight; at 5 µM; stronger effect = higher value
# [3] = biological target: Tumor necrosis factor receptor superfamily member 10B (Homo sapiens) (UniProt O14763); assay: caspase-8 TRAIL sensitization, hit retest, confirmation, cell-based, NB7+caspase-8, with/without TRAIL, luminescence panel (AID 651596; in the data active = activity above about 50%); details: NB7 neuroblastoma + caspase-8, TRAIL sensitization, luminescence viability, with TRAIL, mean of runs, at 10 µM, stronger effect = higher value
# Sequence of Tumor necrosis factor receptor superfamily member 10B (Homo sapiens) (O14763 whole entry, looked up): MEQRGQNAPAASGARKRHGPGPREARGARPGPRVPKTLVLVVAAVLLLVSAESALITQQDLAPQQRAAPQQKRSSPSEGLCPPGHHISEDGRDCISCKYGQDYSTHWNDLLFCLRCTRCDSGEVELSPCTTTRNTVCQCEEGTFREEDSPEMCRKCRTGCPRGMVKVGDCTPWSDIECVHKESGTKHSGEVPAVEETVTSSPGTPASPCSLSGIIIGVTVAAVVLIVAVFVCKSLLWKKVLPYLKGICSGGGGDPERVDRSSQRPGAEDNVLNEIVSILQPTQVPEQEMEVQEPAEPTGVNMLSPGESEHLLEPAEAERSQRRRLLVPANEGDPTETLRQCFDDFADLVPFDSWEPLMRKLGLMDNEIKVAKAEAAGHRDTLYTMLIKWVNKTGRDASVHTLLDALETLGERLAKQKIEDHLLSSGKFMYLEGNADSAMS
# [4] = as above; details: NB7 neuroblastoma + caspase-8, without TRAIL, luminescence viability, without TRAIL, mean of runs, at 10 µM
# [5] = biological target: Sentrin-specific protease 8 (Homo sapiens) (UniProt Q96LD8); assay: SENP8 protease inhibitors, retest, confirmation, biochemical, luminescence, single concentration (AID 488912;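 active = mean inhibition across replicates above about 50%, limit read from the data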); details: Recombinant SENP8, Z-RLRGG-aminoluciferin luminescence, 60 min; at 12.5 µM; stronger effect = higher value
# Sequence of Sentrin-specific protease 8 (Homo sapiens) (Q96LD8 whole entry, looked up): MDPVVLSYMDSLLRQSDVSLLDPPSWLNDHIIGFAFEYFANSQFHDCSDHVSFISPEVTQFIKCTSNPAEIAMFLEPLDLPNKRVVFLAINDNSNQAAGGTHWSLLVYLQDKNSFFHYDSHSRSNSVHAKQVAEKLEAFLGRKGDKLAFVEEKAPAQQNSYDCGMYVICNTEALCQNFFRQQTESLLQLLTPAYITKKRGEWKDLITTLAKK
# [6] = biological target: Sentrin-specific protease 6 (Homo sapiens) (UniProt Q9GZR1); assay: SENP6 protease inhibitors, confirmation, biochemical, luminescence, single concentration (AID 488915;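 active = mean inhibition above about 50% in the one-dose retest, limit read from the data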); details: recombinant SENP6, Z-RLRGG-aminoluciferin luminescence; at 12.5 µM; stronger effect = higher value
# Sequence of Sentrin-specific protease 6 (Homo sapiens) (Q9GZR1 628-1112 limits assumed): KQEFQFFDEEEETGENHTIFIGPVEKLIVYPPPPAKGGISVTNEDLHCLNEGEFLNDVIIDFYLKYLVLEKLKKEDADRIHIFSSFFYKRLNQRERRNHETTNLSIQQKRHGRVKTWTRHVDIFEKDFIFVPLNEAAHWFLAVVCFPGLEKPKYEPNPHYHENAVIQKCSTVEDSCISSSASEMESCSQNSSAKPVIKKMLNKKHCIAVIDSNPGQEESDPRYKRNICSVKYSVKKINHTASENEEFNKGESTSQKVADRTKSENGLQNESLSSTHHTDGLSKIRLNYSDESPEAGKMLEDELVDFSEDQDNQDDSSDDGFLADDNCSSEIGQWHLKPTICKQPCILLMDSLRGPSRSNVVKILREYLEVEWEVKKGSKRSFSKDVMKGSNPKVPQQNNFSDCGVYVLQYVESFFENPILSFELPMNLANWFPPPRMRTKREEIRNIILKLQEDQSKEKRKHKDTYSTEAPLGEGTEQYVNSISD
# [7] = biological target: Sentrin-specific protease 7 (Homo sapiens) (UniProt Q9BQF6); assay: SENP7 protease inhibitors, retest, confirmation, biochemical, luminescence, single concentration (AID 488917;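 active = mean inhibition above about 50% in the one-dose retest, limit read from the data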); details: recombinant SENP7, Z-RLRGG-aminoluciferin luminescence, 40 min; at 12.5 µM; stronger effect = higher value
# Sequence of Sentrin-specific protease 7 (Homo sapiens) (Q9BQF6 706-1050 limits assumed): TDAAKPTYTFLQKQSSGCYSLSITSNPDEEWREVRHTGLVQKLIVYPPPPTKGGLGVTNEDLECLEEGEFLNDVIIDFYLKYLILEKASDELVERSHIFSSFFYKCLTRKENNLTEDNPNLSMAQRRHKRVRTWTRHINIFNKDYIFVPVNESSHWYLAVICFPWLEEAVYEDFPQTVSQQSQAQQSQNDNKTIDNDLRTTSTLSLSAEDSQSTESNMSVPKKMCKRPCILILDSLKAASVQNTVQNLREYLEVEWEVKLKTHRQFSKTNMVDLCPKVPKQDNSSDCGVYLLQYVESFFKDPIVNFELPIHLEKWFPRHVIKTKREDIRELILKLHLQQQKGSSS
# [8] = biological target: Caspase-3 (Homo sapiens) (UniProt P42574); assay: caspase-3 protease inhibitors, confirmation, selectivity assay for SENP inhibitor project, biochemical, single concentration (AID 488918;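 active = mean inhibition above about 50%, limit read from the data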;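 note: plate controls were enzyme with DMSO for no effect and wells without caspase-3 for full effect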); details: purified caspase-3, Z-DEVD-aminoluciferin luminescence, 60 min; at 12.5 µM; stronger effect = higher value
# Sequence of Caspase-3 (Homo sapiens) (P42574 28-227 limits assumed): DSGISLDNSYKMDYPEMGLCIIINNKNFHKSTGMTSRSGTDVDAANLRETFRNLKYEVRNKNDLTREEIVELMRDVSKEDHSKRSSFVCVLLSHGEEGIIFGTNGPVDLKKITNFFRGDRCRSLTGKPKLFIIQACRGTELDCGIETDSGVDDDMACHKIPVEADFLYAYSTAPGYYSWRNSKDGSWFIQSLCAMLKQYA
# [9] = luciferase luminescence interference by compounds, confirmation, artefact control for SENP inhibitor project, biochemical, single concentration, SENP8 reaction pre-completed (AID 488919;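 active = mean inhibition above about 50% when retested at one dose, limit read from the data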;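 note: plate controls were DMSO wells with completed reaction for no effect and substrate without enzyme for full effect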); details: Pre-incubated SENP8/Z-RLRGG-aminoluciferin, at 12.5 µM, stronger effect = higher value
# [10] = Peg3 promoter reporter inhibitors, retest, confirmation, cell-based, HeLa, luciferase reporter, single concentration (AID 602417;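 active = at 20 µM dose, 40% or more inhibition averaged across four replicates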); details: HeLa PEG-Prom luciferase reporter, luminescence, overnight; at 20 µM; stronger effect = higher value
# [11] = HIF-2a reporter inhibitor retest, confirmation, luminescence, 786-0 RCC cells (AID 651580;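 active = mean inhibition across four replicates of at least 40 percent at the single tested concentration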); details: HIF-2a luciferase reporter luminescence, overnight, at 18.8 µM, stronger effect = higher value
# [12] = HIF-1a luciferase reporter signal reduction – MiaPaCa-2 cells, single concentration, counter-screen for HIF-2a inhibitor project, confirmation (AID 651589;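 active = mean inhibition of the reporter signal across four replicates at the single tested dose of 50% or more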); details: MiaPaCa-2 HIF-1a luciferase reporter, desferoxamine, overnight; at 18.8 µM; stronger effect = higher value
# [13] = biological target: PEG-3 (UniProt Q6IN02); assay: Peg3 promoter luciferase inhibitors, potency, dose response, cell-based, HeLa, CREF/GAPDH counter-screen panel (AID 624167); details: CREF/GAPDH counter-screens; HeLa PEG-Prom luciferase reporter, overnight, run 1, dose range 1, at 100 µM (top of the series) unless noted
# Sequence of PEG-3 (Q6IN02 whole entry, looked up): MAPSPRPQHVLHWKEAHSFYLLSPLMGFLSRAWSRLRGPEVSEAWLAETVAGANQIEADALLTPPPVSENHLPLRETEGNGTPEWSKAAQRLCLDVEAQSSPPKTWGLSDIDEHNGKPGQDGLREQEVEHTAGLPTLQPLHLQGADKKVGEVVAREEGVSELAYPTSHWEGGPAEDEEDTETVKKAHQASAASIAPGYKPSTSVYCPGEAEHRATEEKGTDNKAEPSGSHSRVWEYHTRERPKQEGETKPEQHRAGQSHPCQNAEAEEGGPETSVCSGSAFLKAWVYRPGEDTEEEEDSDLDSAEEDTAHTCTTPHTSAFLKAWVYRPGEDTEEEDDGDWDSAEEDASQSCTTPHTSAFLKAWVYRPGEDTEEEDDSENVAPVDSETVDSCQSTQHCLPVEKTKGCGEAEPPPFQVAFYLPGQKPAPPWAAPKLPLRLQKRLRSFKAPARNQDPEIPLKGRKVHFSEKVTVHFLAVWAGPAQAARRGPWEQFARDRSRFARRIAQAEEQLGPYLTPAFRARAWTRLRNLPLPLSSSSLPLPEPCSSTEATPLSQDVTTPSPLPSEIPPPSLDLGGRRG
# [14] = biological target: PEG-3 (UniProt Q6IN02); assay: as above; details: CREF/GAPDH counter-screens; HeLa PEG-Prom luciferase reporter, overnight, run 2, dose range 1, at 100 µM (top of the series) unless noted
# [15] = tested on: Rat fibroblasts (CREF); assay: as above; details: CREF/GAPDH counter-screens; run 1, dose range 1, at 100 µM (top of the series)
# [16] = tested on: Rat fibroblasts (CREF); assay: as above; details: CREF/GAPDH counter-screens; run 2, dose range 1, at 100 µM (top of the series)
# [17] = activators of apoptotic CHOP UPR arm, confirmation, cell-based, CHO-CHOP luciferase reporter, single concentration (AID 463112; in the data active = activation above about 33%;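 note: 0% = DMSO wells and 100% = tunicamycin 10 µg/mL wells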); details: CHO-CHOP cells, CHOP-luciferase reporter luminescence; at 10 µM; stronger effect = higher value; percent of tunicamycin response, DMSO as zero
smiles,measurement,setting,value
O=c1cc(-c2ccccc2)[nH]c2cc(F)ccc12,inhibition,[1],46% (inactive)
CCCOc1ccccc1C1CC(=O)Nc2cc3c(cc21)OCO3 (configuration not stated),inhibition,[1],62% (active)
O=C(Nc1ccc(NC(=O)c2cccs2)cn1)c1ccco1,cytotoxicity,[2],42.1% (inactive)
same,activity,[3],63.1%
same,activity,[4],71.5%
COc1cc(SC)ccc1C(=O)Nc1nc(C)cs1,cytotoxicity,[2],95.8% (active)
same,inhibition,[5],89.6% (active)
same,inhibition,[6],98.7% (active)
same,inhibition,[7],100% (active)
same,inhibition,[8],95.3% (active)
same,inhibition,[9],46.2% (inactive)
same,inhibition,[10],83% (active)
same,inhibition,[11],92.8% (active)
same,inhibition,[12],96.9% (active)
same,inhibition,[13],96.4%
same,inhibition,[14],95.2%
same,inhibition,[15],98.6%
same,inhibition,[16],99.8%
same,activity,[3],98.2%
same,activity,[4],97.8%
Cc1ccc2nc(-c3ccncc3)cc(C(=O)Nc3ccc(OC(F)F)cc3)c2c1,inhibition,[1],28.2% (inactive)
O=C(Nc1ccc(CSc2ccccc2)cc1)c1ccc(CN2CCOCC2)cc1,inhibition,[1],62.3% (active)
COc1ccc(-c2csc(Nc3ccccn3)n2)cc1,inhibition,[1],16.1% (inactive)
Cc1ccc(NC(=O)c2csc3c2CCCC3)cc1,inhibition,[1],-157% (inactive)
N=c1c2c(-c3ccccc3)c(-c3ccccc3)n(Cc3ccccc3)c2ncn1CCCO,inhibition,[1],24.1% (inactive)
COc1ccc(-n2nnnc2-c2nc3ccccc3s2)cc1,inhibition,[1],-67.2% (inactive)
same,inhibition,[5],17.5% (inactive)
same,inhibition,[6],26.7% (inactive)
same,inhibition,[7],4.7% (inactive)
same,inhibition,[8],35.5% (inactive)
same,inhibition,[9],1.6% (inactive)
Cc1ccc(O)c(NC(=O)c2cc(-c3ccco3)on2)c1,inhibition,[1],52.2% (active)
same,inhibition,[5],30.6% (inactive)
same,inhibition,[6],36.5% (inactive)
same,inhibition,[7],81.1% (active)
same,inhibition,[8],44.4% (inactive)
same,inhibition,[9],14.4% (inactive)
Fc1ccccc1/C=N/Nc1cc(N2CCCCC2)ncn1,inhibition,[1],-109% (inactive)
same,inhibition,[5],17.6% (inactive)
same,inhibition,[6],16.9% (inactive)
same,inhibition,[7],16.6% (inactive)
same,inhibition,[8],25.2% (inactive)
same,inhibition,[9],6.6% (inactive)
N#Cc1ccc(C2N=C(c3ccccc3)NO2)cc1 (configuration not stated),inhibition,[1],-93.9% (inactive)
same,inhibition,[5],24.2% (inactive)
same,inhibition,[6],9.2% (inactive)
same,inhibition,[7],22.5% (inactive)
same,inhibition,[8],13.1% (inactive)
same,inhibition,[9],2.1% (inactive)
CCCOc1ccc(C(=O)NCCc2ccccc2)cc1,inhibition,[1],-82% (inactive)
same,inhibition,[5],13.2% (inactive)
same,inhibition,[6],62% (active)
same,inhibition,[7],88.3% (active)
same,inhibition,[8],78% (active)
same,inhibition,[9],-5.4% (inactive)
Oc1ccc(/C=N/Nc2ccc(C(F)(F)F)cn2)cc1O,inhibition,[1],-7.8% (inactive)
same,activation,[17],68.9% (active)
O=C(Nc1ccc2sc3ccccc3c(=O)c2c1)c1ccccc1Cl,inhibition,[1],-104% (inactive)
same,inhibition,[5],6.3% (inactive)
same,inhibition,[6],0% (inactive)
same,inhibition,[7],13.5% (inactive)
same,inhibition,[8],24.3% (inactive)
same,inhibition,[9],4.3% (inactive)
O=C(NCC#CCSc1nnc(-c2cccc3ccccc23)o1)c1cccs1,inhibition,[1],62.8% (active)
Cc1ccc(OCc2nc3ccccc3n2C)cc1,inhibition,[1],-91.5% (inactive)
same,inhibition,[5],8.9% (inactive)
same,inhibition,[6],54.5% (active)
same,inhibition,[7],79% (active)
same,inhibition,[8],68% (active)
same,inhibition,[9],18.5% (inactive)
C/C(=N\NC(=O)c1ccccc1F)c1ccccn1,inhibition,[1],4.3% (inactive)
COc1cc(C(=O)NN(CCC#N)C2=NS(=O)(=O)c3ccccc32)cc(OC)c1OC,inhibition,[1],-119% (inactive)
CCCc1cc(C(=O)Nc2ccc(Cl)cn2)cs1,inhibition,[1],-104% (inactive)
same,inhibition,[5],73.5% (active)
same,inhibition,[6],79.2% (active)
same,inhibition,[7],92.2% (active)
same,inhibition,[8],66.8% (active)
same,inhibition,[9],59.1% (active)
Cn1c(-c2ccc(C(F)(F)F)cc2)cc2onc(-c3ccccc3)c2c1=O,inhibition,[1],-121% (inactive)
COc1ccc(N=C(C)c2sc3ccccc3c2O)cc1,inhibition,[1],-7.85% (inactive)
same,inhibition,[5],16.5% (inactive)
same,inhibition,[6],19.5% (inactive)
same,inhibition,[7],14.7% (inactive)
same,inhibition,[8],9.6% (inactive)
same,inhibition,[9],-5.1% (inactive)
Cc1c(C(=O)Nc2ccccn2)oc2ccc(Br)cc12,inhibition,[1],-77.2% (inactive)
same,inhibition,[5],14.3% (inactive)
same,inhibition,[6],18.5% (inactive)
same,inhibition,[7],27.6% (inactive)
same,inhibition,[8],22.7% (inactive)
same,inhibition,[9],17.1% (inactive)
COc1ccc(CNS(=O)(=O)c2cc(-c3cc(C)no3)ccc2C(C)C)cc1,inhibition,[1],41.9% (inactive)
